From PubChem BioAssay (NCI)
This is part of a sample that, as a whole, favours compounds with a hit. Of some 83,000 tested, about 20% had one in any assay.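 Activity criterion: percent growth below 10, measured after cells in 96-well plates were exposed to a single compound concentration for 48 hours.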 Unmarked numbers belong to inactive results. The source made the active and inactive calls.

Columns and labels:
Experiment in all cases: NCI-60 one-dose screen, 48 h (100 = growth as untreated, 0 = no growth, -100 = all killed)
Conditions in all cases: 10 µM unless noted
HT29 colon = system: HT29 colon
SNB-75 CNS = system: SNB-75 CNS
SNB-19 CNS = system: SNB-19 CNS
U251 CNS = system: U251 CNS
PC-3 prostate = system: PC-3 prostate
SK-MEL-5 melanoma = system: SK-MEL-5 melanoma
LOX IMVI melanoma = system: LOX IMVI melanoma
SK-MEL-28 melanoma = system: SK-MEL-28 melanoma
SK-MEL-2 melanoma = system: SK-MEL-2 melanoma
SN12C renal = system: SN12C renal
UO-31 renal = system: UO-31 renal
ACHN renal = system: ACHN renal
CAKI-1 renal = system: CAKI-1 renal
A498 renal = system: A498 renal
CCRF-CEM leukemia = system: CCRF-CEM leukemia
MOLT-4 leukemia = system: MOLT-4 leukemia
SR leukemia = system: SR leukemia
UACC-62 melanoma = system: UACC-62 melanoma
EKVX NSCLC = system: EKVX NSCLC
TK-10 renal = system: TK-10 renal

Row | SMILES | growth (HT29 colon) | growth (SNB-75 CNS) | growth (SNB-19 CNS) | growth (U251 CNS) | growth (PC-3 prostate) | growth (SK-MEL-5 melanoma) | growth (LOX IMVI melanoma) | growth (SK-MEL-28 melanoma) | growth (SK-MEL-2 melanoma) | growth (SN12C renal) | growth (UO-31 renal) | growth (ACHN renal) | growth (CAKI-1 renal) | growth (A498 renal) | growth (CCRF-CEM leukemia) | growth (MOLT-4 leukemia) | growth (SR leukemia) | growth (UACC-62 melanoma) | growth (EKVX NSCLC) | growth (TK-10 renal)
1 | COc1cc2c(C#N)n3c(c2cc1OC)C(=O)C(c1ccccc1)Oc1ccccc1-3 (stereo not drawn) | 50.2% | 52.5% | 41.1% | 24.4% | 33.4% | 25.5% | 22.2% | 93.3% | 64.8% | 37.2% | 15.8% | 54.3% | 65.6% | 52.4% | 17.1% | 63.4% | 12.5% |  |  | 
2 | CCC[C@H](N[C@@H](C)C(=O)N1[C@H](C(=O)O)C[C@@H]2CCCC[C@@H]21)C(=O)OCC | 100% | 112% | 104% | 93.6% | 91.8% |  | 89.8% | 123% | 112% | 101% | 77.4% | 90.8% | 102% | 98.9% | 105% | 115% |  | 104% | 111% | 113%
3 | N#Cc1c2ccccc2c2n1-c1ccccc1OC(c1ccccc1)C2=O (stereo not drawn) | 23.1% | 24.2% | 23.5% | 17.9% | 32.1% | 10.6% | 9.92% (active) | 93.8% | 59.9% | 15.4% | 11.2% | 29% | 30.6% | 30.6% | 6.32% (active) | 56.4% | -7.43% (active) |  |  | 
4 | O=C(/C=C/c1ccc(Cl)cc1)c1ccccc1 | 93.8% | 109% | 101% | 88.2% | 97% | 93% | 81.1% |  | 102% | 98% | 88.3% | 110% | 101% | 87.5% | 87.9% | 96.7% | 23.1% |  |  | 
5 | COC(=O)[C@]12CC[C@@H](C)[C@H](C)[C@@H]1C1=CC[C@@H]3[C@@]4(C)C=C(O)C(=O)[C@@]5(C)COC(=C54)C[C@@]3(C)[C@]1(C)CC2 | -70.6% (active) | 12.7% | -26.5% (active) | -74.9% (active) | -71.2% (active) | -98.1% (active) | -98.8% (active) | -56.9% (active) | -62.8% (active) | -29.9% (active) | -50.2% (active) | -71.7% (active) | -45.7% (active) | -78% (active) | -60.8% (active) | -72.1% (active) | -68.2% (active) |  | -56.7% (active) | 
6 | NC(=O)SCC(=O)Nc1ccccc1-c1ccccc1 | 87.2% | 138% | 89.5% | 92.9% | 90.2% | 111% | 90.6% | 116% | 88.9% | 90.7% | 64.9% | 83% | 105% |  | 103% | 98% | 122% |  | 121% | 106%
7 | COc1ccc(-c2csc(NC(=O)c3cc(O)c(O)c(O)c3)n2)cc1 | 92.3% | 58.8% | 59.9% | 45.6% | 68.4% | 51% | 50.6% | 89.1% | 71.4% | 64.8% | 30.3% | 36% | 38.6% | 112% | 18.5% | 28% | 14.5% |  |  | 
8 | Fc1ccc(-c2nc(Nc3ccc(-c4nc5ccccc5[nH]4)cc3)nc(N3CCOCC3)n2)cc1 | -78.6% (active) | -92.6% (active) | -81.2% (active) | -93% (active) | -93.5% (active) | -97.6% (active) | -93% (active) | -84.7% (active) | -71.3% (active) | -79.5% (active) | -87.6% (active) | -90.6% (active) | -93.6% (active) |  | -91.5% (active) | -91.6% (active) | -83.3% (active) |  | -91.3% (active) | -94.4% (active)
9 | NC(=O)c1ncn([C@@H]2O[C@H](CO)[C@@H](O)[C@H]2O)n1 | 52.5% | 92.2% | 96.2% | 94.7% | 86% |  | 84.2% | 115% | 103% | 89.3% | 73.5% | 83.1% | 85.4% | 110% | 76.9% | 72.3% |  | 104% | 96.9% | 95.5%
10 | CCC1(c2ccccc2)Oc2ccccc2-n2c(C#N)c3ccccc3c2C1=O (stereo not drawn) | 96.8% | 95.9% | 106% | 96.7% | 93.8% | 100% | 103% | 114% | 103% | 95.6% | 86.6% | 96.5% | 100% | 97% | 95.6% | 91% | 89.2% |  |  | 
11 | Cc1ccsc1/C=C/C1=NCCCN1C | 99.3% | 102% | 104% | 100% | 90.5% |  | 95.6% | 103% | 92.6% | 95.3% | 80% | 101% | 97.1% | 113% | 81% | 95% |  | 106% | 99.5% | 104%
12 | CCCc1cccc(CCC)c1O | 103% | 118% | 109% | 85.7% | 100% | 104% | 100% | 117% | 133% | 107% | 98% | 115% | 93.8% |  | 111% | 105% | 116% |  | 98.9% | 116%
13 | C=C(C)[C@H]1CC/C(C)=C/CC[C@]2(C)O[C@H]2CC/C(COC(C)=O)=C\C1=O | 115% | 120% | 108% | 101% | 94.6% | 109% | 88.1% | 116% |  | 104% | 69.4% | 98.9% |  | 91.1% | 103% | 90.2% | 56.7% |  | 44.3% | 117%
14 | O=C(OC[C@H]1O[C@H](OC(=O)c2cc(O)c(O)c(OC(=O)c3cc(O)c(O)c(O)c3)c2)[C@H](OC(=O)c2cc(O)c(O)c(OC(=O)c3cc(O)c(O)c(O)c3)c2)[C@@H](OC(=O)c2cc(O)c(O)c(OC(=O)c3cc(O)c(O)c(O)c3)c2)[C@@H]1OC(=O)c1cc(O)c(O)c(OC(=O)c2cc(O)c(O)c(O)c2)c1)c1cc(O)c(O)c(OC(=O)c2cc(O)c(O)c(O)c2)c1 | 33.5% | 53.6% | 36.6% | 22.3% | 38% |  | 7.17% (active) | 78.6% | 80.4% | 31.6% | 22.1% | 24.6% | 19.6% | 35.6% | 24% | 26.3% |  | 10.6% | 37.4% | 43.4%
15 | C=C1c2c(C)nn(-c3ccc(C#CCOC4OC(CO)C(O)C(O)C4O)cc3)c2N(C)C23C[C@H]1C1(C)c4c(C)nn(-c5ccc(C#CCOC6OC(CO)C(O)C(O)C6O)cc5)c4N(C)C(C)(C[C@H]12)C3 (stereo partly drawn) | 8.04% (active) | 6.04% (active) | 2.15% (active) | -35% (active) | -26.1% (active) | -74.7% (active) | -42.4% (active) | 5.91% (active) | -43.5% (active) | 8.29% (active) | 21.1% | 27.7% | -29.8% (active) | 4.38% (active) | -30.2% (active) | -14.9% (active) | 6.31% (active) |  |  | 
16 | Cc1c(N(C)CS(=O)(=O)O)c(=O)n(-c2ccccc2)n1C | 97.7% | 111% | 101% | 100% | 94.8% |  | 104% | 108% | 106% | 93.9% | 79.9% | 101% | 98.8% | 109% | 96.9% | 83% |  | 96.9% | 93.1% | 108%
17 | COc1cc([C@@H]2c3cc4c(cc3C(O[C@@H]3O[C@@H]5CO[C@@H](c6cccs6)OC5[C@H](O)[C@H]3O)C3COC(=O)[C@@H]32)OCO4)cc(OC)c1O (stereo partly drawn) | -24.8% (active) | -37% (active) | 1.98% (active) | -15.5% (active) | 4.52% (active) |  | -37.3% (active) | -29% (active) | -47.3% (active) | -9.91% (active) | -72.2% (active) | -54.3% (active) | -10.3% (active) | -73.2% (active) | -1.14% (active) | 3.06% (active) |  | -54.3% (active) | 12.7% | -54.7% (active)
